# Shown is part of a subset that was picked to be rich in hits.
# TDP1 cell CPT – DT40-hTDP1 cell growth loss with CPT | hit rate 12% among 420,000 | chicken DT40 Tdp1-/-;hTDP1 cells + 20 nM CPT, ATP luminescence, 48 h | Potency, µM (doses to about 46.2 µM), for inactives: at the top dose activity change, negative = growth inhibition, usual class: inhibitors; also: potency is read from the fitted curve at half-maximal effect; nearly all actives have a fitted effect of over 55% in size
#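 Chicken DT40 Tdp1-/- cells complemented with human TDP1, 400 cells/well, exposed to compounds plus 20 nM camptothecin for at least 48 h at 37 C; viability read as ATP content by CellTiter-Glo luminescence.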
# DT40 TDP1 no CPT – qHTS for Inhibitors of human tyrosyl-DNA phosphodiesterase 1 (TDP1): qHTS in cells in absence of CPT. DT40 Tdp1-/- hTDP1 cells, no CPT, ATP luminescence, 48 h. Potency, µM (doses to about 46.2 µM), without a hit: at the highest dose activity change, negative = growth inhibition, most hits filed as inhibitors. hit rate 15% among 420,000; also: potency is read from the fitted curve at half-maximal effect; nearly all actives have a fitted effect of over 55% in size
#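 Luminescent ATP content (CellTiter-Glo) served as the growth readout. Knockout chicken DT40 cells expressing human TDP1 were exposed to compounds without camptothecin for a minimum 48 hr at 37 °C.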
# HT1080NT lethal – kills 2HG-producing HT-1080-NT fibrosarcoma cells; hit rate 1.6% among 360,000; HT-1080-NT fibrosarcoma viability, CellTiter-Glo ATP luminescence, 48 h; Potency, µM (doses to about 46.1 µM), for the others: top-dose activity, negative = less viability, hits mostly cytotoxic;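 also: NT is the 2HG producing partner of a matched IDH1 knockdown line; potency is read from the fitted curve at half-maximal effect; 0% = DMSO-treated cells and -100% = media-only wells without cells; nearly all actives have a fitted effect of over 55% in size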
#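 HT-1080-NT fibrosarcoma cells (2HG-overproducing), 750 cells/well in RPMI with 5% FBS, dosed after 2 h and incubated 48 h at 37C. CellTiter-Glo luminescence normalized to DMSO and no-cell wells; concentration-response curves fitted and classed.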
# HT1080 IDH1KD tx – HT-1080 IDH1 knockdown cell toxicity (counter line); AID 686971; Potency, µM (highest dose often 46.1 µM), without a hit: at the top dose activity, negative = toxicity, most hits filed as cytotoxic; HT-1080 IDH1 knockdown viability, ATP luminescence, 48 h; hit rate 2% among 360,000;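 also: potency is read from the fitted curve at half-maximal effect; 0% = DMSO wells and -100% = cell-free medium wells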
#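 Luminescent ATP read-out (CellTiter-Glo, 10 min at room temperature) after 48 h compound exposure at 37 °C gave viability of IDH1-knockdown HT-1080 cells. Activity was normalised to DMSO and cell-free wells, then fitted as concentration-response curves.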
# 12-LOX inh – blocks human arachidonate 12S-lipoxygenase; purified 12hLO, xylenol orange hydroperoxide absorbance; hit rate 1.1% among 580,000; Potency, µM (top dose mostly 108 µM), without a hit: at the top dose activity change, negative = inhibition, hits mostly inhibitors; P18054; AID 1671190; also: potency is read from the fitted curve at half-maximal effect
# Target sequence (P18054 whole entry, looked up): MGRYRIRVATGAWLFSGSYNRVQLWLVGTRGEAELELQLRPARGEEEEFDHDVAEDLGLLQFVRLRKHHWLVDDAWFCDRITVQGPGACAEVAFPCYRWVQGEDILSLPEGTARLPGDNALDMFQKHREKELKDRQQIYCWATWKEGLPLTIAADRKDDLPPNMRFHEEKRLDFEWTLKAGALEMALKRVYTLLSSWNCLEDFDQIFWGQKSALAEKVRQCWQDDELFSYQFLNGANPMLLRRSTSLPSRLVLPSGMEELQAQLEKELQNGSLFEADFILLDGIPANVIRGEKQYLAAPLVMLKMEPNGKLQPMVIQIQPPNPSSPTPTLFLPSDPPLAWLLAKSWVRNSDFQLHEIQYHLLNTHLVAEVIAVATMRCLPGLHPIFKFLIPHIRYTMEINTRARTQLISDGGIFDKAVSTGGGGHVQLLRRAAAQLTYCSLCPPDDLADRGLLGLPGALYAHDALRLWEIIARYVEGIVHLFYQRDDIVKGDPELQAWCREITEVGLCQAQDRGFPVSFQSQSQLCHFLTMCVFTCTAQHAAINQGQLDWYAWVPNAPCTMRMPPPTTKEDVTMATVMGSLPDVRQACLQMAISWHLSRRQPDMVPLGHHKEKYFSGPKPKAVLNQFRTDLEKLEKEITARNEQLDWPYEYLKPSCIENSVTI
#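 Purified human 12hLO (150 nM final) in 25 mM Hepes, 0.01% Triton X-100, pH 7.0 was preincubated 15 min at room temperature with compound. Then 40 uM arachidonic acid was added, 30 min. Hydroperoxide was read by Fe-XO absorbance ratio 573/405 nm.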
# IL-1B inflam inh – blocks inflammasome-driven IL-1 beta release; hit rate 4.7% among 360,000; THP-1 LPS/ATP IL-1B secretion, AlphaLISA, 16 h; hits give low values; activity change, % at 57.5 µM; in the data active = activity change below about -50%; inconclusive = mostly about -30% to -49%
#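 Secreted IL-1B measured by AlphaLISA bead assay after 16 h compound exposure of THP-1 cells; compounds (final up to 57.5 uM) added 1 h before LPS (250 ng/mL) and ATP (1.25 mM) stimulation; lower signal means less secretion.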
# * hit, by the source's call; ? = inconclusive; nt = no result given; [ ] = remark or other dose. Unless noted, calls follow the shape of the dose curve; as a rule, active = well fitted curve in the direction sought with a large enough effect; inconclusive = small, poorly fitted or top-dose-only effect, or another doubt; inactive = no such curve, though single readings can be large; an effect the other way counts as inactive or inconclusive. Unless noted, % is scaled to controls: 0 for no effect and ±100 for the full control effect.
SMILES,TDP1 cell CPT,DT40 TDP1 no CPT,HT1080NT lethal,HT1080 IDH1KD tx,12-LOX inh,IL-1B inflam inh
CC(Oc1ccc(Cl)cc1Cl)c1ccnc(N)n1 (stereo not given),6%,6%,-28%,?,-4%,-56*
O=C(CN(c1ccc(Cl)c(C(F)(F)F)c1)S(=O)(=O)c1ccccc1)N1CCc2ccccc2C1,?,16µM*,nt,nt,-5%,nt
Oc1ccc(-c2[nH]ncc2-c2ccc(Cl)cc2)c(O)c1,-15%,?,-13%,-21%,?,-8
CCOc1ccc(-c2nc(C#N)c(NCc3ccc4c(c3)OCO4)o2)cc1,?,15µM*,0%,-11%,0%[57.4 µM],-21
CCOC(=O)C1(Cc2cccc(OC)c2)CCN(Cc2ccc(C)s2)CC1,21µM*,18µM*,-25%,?,-2%,-118*
COc1ccc(CN2CCNC(=O)C2CC(=O)N(C)C2CCOCC2)cc1OC (stereo not given),-2%,-6%,-4%,-4%,-2%,3
O=C(/C=C/c1ccccc1Cl)c1cccnc1,7.3µM*,16µM*,?,?,-12%,?
CCCCCC(=O)N[C@@H](c1ccccc1)[C@@H](O)C(=O)O[C@H]1C[C@@]2(O)[C@@H](OC(=O)c3ccccc3)C3[C@](C)(C(=O)[C@H](OC(C)=O)C(=C1C)C2(C)C)[C@@H](O)C[C@H]1OC[C@@]31OC(C)=O (stereo not given in full),0.12µM*,0.1µM*,?,0.0058µM*,13%,-1
CCCn1c(=O)c2ccc(C(=O)NCC(C)C)cc2n2c(SCc3ccccc3F)nnc12,nt,nt,nt,nt,9%,nt
O=C(CN(Cc1ccccc1)S(=O)(=O)c1ccccc1)N/N=C/c1ccccc1[N+](=O)[O-],?,21µM*,?,-29%,3%,?
Cc1ccc2onc(CC(=O)N3CCN(c4ccc(F)cc4)CC3)c2c1,15µM*,?,nt,nt,-17%,nt
Cc1ccc(S(=O)(=O)n2nc(-c3ccc(Cl)cc3)nc2NCc2ccco2)cc1,?,?,-8%,-11%,13µM*,?
Cc1ccc(Cn2c(CCNc3nc(-c4ccc(Cl)c([N+](=O)[O-])c4)cs3)nc3cc(Cl)c(Cl)cc32)cc1,?,?,-8%,-12%,?,27
CCc1cccc(CC)c1NC(=S)NCc1ccc2c(c1)OCO2,23µM*,18µM*,-2%,-2%,?,-10
COCCn1c(=O)c(CCc2ccccc2)nc2cnc(N3CCN(C)CC3)nc21,-16%,-22%,nt,nt,0%,nt
CCN(C(=O)c1cccs1)c1ccccc1,nt,nt,nt,nt,0%,nt
COc1ccc(-c2n[nH]c3c2CN(C(=O)c2ccc(OC)c(OC)c2)CC3)cc1,8.2µM*,8.2µM*,-27%,21µM*,-7%,1
O=C(CN1CCCC1)Nc1ccccc1Cl,-3%,0%,-1%,2%,-5%,-1
Cc1nc2ccc(C(=O)N/N=C/c3cc([N+](=O)[O-])ccc3O)cc2[nH]1,1%,9%,-8%,-7%,-16%,23
O=C(NCc1cc(F)cc(F)c1)c1ccc(Cn2ccn3nc4c(c3c2=O)CCCC4)cc1,nt,nt,nt,nt,26%,nt
CN(C(=O)CSc1nnc(Nc2ccccc2)s1)c1c(N)n(Cc2ccccc2)c(=O)[nH]c1=O,?,?,10%,9%,0%,1
COc1cccc2cc(C(=O)Oc3ccccc3)c(=O)oc12,23%,10%,-13%,?,-3%,41
Cc1ccc(Cl)cc1N1CCN(Cc2nnc(-c3ccc4c(c3)OCO4)o2)CC1,?,?,nt,nt,-22%,nt
Cn1c(=O)oc2cc(S(=O)(=O)N3CCC(C(=O)N4CCN(c5cccc(Cl)c5)CC4)CC3)ccc21,4.1µM*,1.5µM*,nt,nt,-16%,nt
O=C(C1=C[C@H](c2ccccc2)C[C@H](OCCCCO)O1)N1CCN(Cc2ccc3c(c2)OCO3)CC1,?,-34%,0%,7%,-19%,-9
C/C(N)=C(/C#N)C(=O)CSc1nnc(SCc2ccc(Cl)cc2)s1,13µM*,16µM*,-17%,21µM*,-55%,-1
COc1ccc([C@H]2CC(=O)C=C(c3ccccc3)C2)cc1,-5%,?,-11%,3%,nt,-8

# Compound activity from PubChem.
